PME-1 primary: PME-1 inhibitors via competitive probe labeling, primary screen, biochemical, fluorescence polarization, FP-Rh probe, HTS. recombinant PME-1. inhibition, % at 5.9 µM. hit rate 0.53% among 320,000. AID 2130, 2009;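 active = inhibition above the campaign mean of all compounds plus 3 SD, cut at about 26% in these data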;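 also: competitive labeling of PME-1 active site by serine hydrolase directed probe; 0% = PME-1 with DMSO and 100% = wells lacking PME-1 enzyme; inhibitors block probe labeling so polarization falls and inhibition rises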
Target sequence (Q9Y570 whole entry, looked up): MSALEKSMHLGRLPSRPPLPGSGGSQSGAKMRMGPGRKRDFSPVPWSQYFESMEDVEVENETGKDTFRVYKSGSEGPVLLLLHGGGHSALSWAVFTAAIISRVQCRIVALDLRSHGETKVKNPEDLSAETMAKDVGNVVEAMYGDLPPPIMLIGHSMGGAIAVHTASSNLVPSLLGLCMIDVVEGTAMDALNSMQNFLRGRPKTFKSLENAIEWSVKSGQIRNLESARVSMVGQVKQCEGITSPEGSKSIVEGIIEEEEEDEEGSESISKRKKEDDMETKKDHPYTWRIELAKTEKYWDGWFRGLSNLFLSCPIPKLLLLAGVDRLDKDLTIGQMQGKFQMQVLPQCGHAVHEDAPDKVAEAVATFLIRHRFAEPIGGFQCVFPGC
PAD4 inh: human PAD4 inhibitors, primary screen, biochemical, fluorescence polarization, 1536-well format | recombinant PAD4, RCA probe fluorescence polarization | inhibition, % at 6.36 µM | AID 485272, 2010 | Protein-arginine deiminase type-4 (Homo sapiens), Q9UM07 | hit rate 0.41% among 330,000;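 active = percent inhibition above a cutoff equal to the mean of all tested compounds plus 3 SD, cut at about 15% in these data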;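 also: 0% = PAD4 with RCA probe and DMSO and 100% = probe without PAD4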
GSTO1 inh: inhibitors of recombinant GSTO1, primary screen, counter-screen for RBBP9 inhibitor project, biochemical, fluorescence polarization | Glutathione S-transferase omega-1 (Homo sapiens), P78417 | activity-based probe fluorescence polarization | inhibition, % at 5.96 µM | hit rate 1.1% among 300,000;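 active = inhibition above the campaign mean inhibition plus 3 SD, cut at about 35% in these data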;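 also: 0% = GSTO1-1 with DMSO and 100% = wells lacking GSTO1-1 enzyme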
LYPLA1 counter: LYPLA1 inhibitors, primary screen, counter-screen for PME1 inhibitor project, biochemical, fluorescence polarization, FP-Rh probe ABPP | recombinant LYPLA1 | inhibition, % at 5.9 µM | hit rate 0.16% among 320,000;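 active = inhibition above the mean of all tested compounds plus 3 SD, set per campaign, cut at about 14% in these data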;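 also: inhibitors block serine hydrolase probe labeling of LYPLA1 so polarization falls; 0% = enzyme with DMSO and 100% = wells lacking LYPLA1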
LYPLA2 counter: LYPLA2 inhibitors, primary screen, counter-screen for PME1 inhibitor project, biochemical, fluorescence polarization, FP-Rh probe ABPP; recombinant LYPLA2; inhibition, % at 5.9 µM; hit rate 0.38% among 320,000; AID 2177, 2009;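 active = inhibition above the screen-wide mean plus 3 SD, limit set per campaign, cut at about 26% in these data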;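 also: 0% = LYPLA2 with DMSO and 100% = wells lacking LYPLA2 enzyme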
Fam108B counter: mouse Fam108B serine hydrolase inhibitors, primary screen, counter-screen for RBBP9 inhibitor project, biochemical, fluorescence polarization; inhibition, % at 9.51 µM; hit rate 0.33% among 300,000; recombinant Fam108B, FP-Rh probe fluorescence polarization;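 active = inhibition above the screen mean inhibition plus 3 SD, computed separately per campaign, cut at about 18% in these data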;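 also: inhibitors lower polarization as less probe binds the enzyme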
Numbers without * were called inactive; . = no result shown. In the library only some 1.8% were active in any assay of this set; here they are far more common.

SMILES	PME-1 primary	PAD4 inh	GSTO1 inh	LYPLA1 counter	LYPLA2 counter	Fam108B counter
COc1ccc(CC(=O)Nc2sccc2C#N)cc1S(=O)(=O)N1CCOCC1	-1.1	4.1	10.3	2.2	6.2	3.1
O=C(O)c1cccc(NS(=O)(=O)c2ccc3nnn(O)c3c2)c1	0.1	-2.3	-2.2	1.9	-0.4	4.6
O=C(OCn1ncc(Br)c(Br)c1=O)c1c(F)cccc1F	-3.3	22.0*	7.8	-0.3	0.3	-0.7
Oc1ccc2c(c1)C1CCCC1(N1CCOCC1)O2 (stereo unspecified)	-0.8	2.7	41.8*	0.2	5.9	1.6
CCOc1ccc(N(CC(=O)NC2CCCCC2)C(=O)CCC(=O)Nc2nc(C)cs2)cc1	7.0	-1.1	-2.6	-6.0	-0.5	0.7
Cc1ccc(C(OCC(O)CNCc2ccc(F)cc2)c2ccccc2)cc1 (stereo unspecified)	-0.4	-2.9	-2.8	0.5	-6.5	-0.4
CCN(CC)CCCNC(=O)c1csc(Nc2cccc3ccccc23)n1	-2.3	-0.3	1.8	2.1	3.3	1.3
Cc1occc1C(=O)NNC(=O)c1ccc(S(=O)(=O)N(C)C)cc1	-0.5	-3.4	.	-3.0	-1.6	.
COc1ccc(NC2=C(NCCO)C(=O)c3ccccc3C2=O)cc1	1.7	-13.5	44.4*	-0.9	11.8	1.1
CC1(C)CC(=O)C2=C(C1)N(CCN1CCOCC1)C1=C(C(=O)CC(C)(C)C1)C2c1ccc(Cl)cc1	4.5	-1.5	-5.9	-0.6	3.1	-6.2
O=C(Cc1cnn(-c2ccccc2)c1)c1ccc(O)c(O)c1O	-12.0	-6.9	50.5*	-12.8	-12.2	2.8
C[C@@H](C(=O)NCCc1ccccc1)N1C(=O)N2CCc3c([nH]c4ccccc34)[C@@]2(C)C1=O	-4.4	-0.1	-1.6	3.8	3.9	-5.5
CCc1ccccc1NC(=O)c1ccc([N+](=O)[O-])s1	-2.1	-5.7	41.3*	-4.9	-0.7	2.3
Cc1cc(C)c(OCC(=O)N(C)CC(=O)Nc2ccc(N3CCOCC3)cc2)c(C)c1	2.5	3.9	10.4	1.7	0.9	1.6
Cc1ccc(Sc2ccc(NC(=O)CCl)cc2)cc1C	-5.2	8.7	78.1*	-4.3	-2.7	1.9
Cc1ccc(NC(=O)CCCc2nc3ccccc3c(=O)[nH]2)c(Cl)c1	10.6	1.5	.	2.8	2.8	.
CC1=CC2=C(OC1N(C)C)c1cccc3cccc(c13)C2=O (stereo unspecified)	24.2	17.9*	9.1	5.8	8.1	10.3
Cc1ccc(NC(=O)COc2coc(CN3CCc4ccccc43)cc2=O)cc1Cl	-2.5	-0.9	7.8	-3.3	-1.9	0.5
CCOC(=O)CCc1c(C)nc(SCCCn2c(=O)[nH]c3ccccc32)c(C#N)c1C	26.4*	-4.9	1.1	2.0	7.2	-4.4
CCCCCCC(=O)N(O)C1CC(=O)N(c2ccc(Br)cc2)C1=O (stereo unspecified)	-10.5	-7.1	-5.5	-5.0	-8.1	-0.1
Cc1cc(C)c(S(=O)(=O)/N=C2\C=C(NS(=O)(=O)c3ccccc3)C(=O)c3ccccc32)c(C)c1	-15.0	-18.9	60.2*	-10.6	-21.3	-3.9
CCOc1ccc(NC(C(=O)Nc2cccc(C(C)=O)c2)c2ccccc2)cc1 (stereo unspecified)	32.0*	-1.3	-6.7	-5.5	3.9	6.0
CC(C)CC(=O)NC(c1ccccc1Cl)c1c(O)ccc2ccccc12 (stereo unspecified)	46.9*	0.3	-2.1	-10.5	-5.6	9.1
O=C(CCO)c1ccc(O)cc1	5.0	9.5	36.6*	-3.3	5.2	-0.9
C(=N\Nc1nc2ccccc2s1)/c1cccs1	21.9	1.8	-0.2	0.6	4.2	9.4
CN(CCOc1ccc(Cl)cc1)C(=O)c1cc(S(=O)(=O)N2CCOCC2)ccc1N1CCCC1	1.4	-4.1	.	1.0	3.4	.
C/C(CCCO)=N/Nc1ccc([N+](=O)[O-])cc1[N+](=O)[O-]	0.9	-10.2	7.3	2.5	12.9	-5.2
CC1=C(C(=O)OCc2ccccc2)C(c2cccc3ccccc23)NC(=O)N1CCCC(=O)O (stereo unspecified)	-5.5	-5.7	-5.0	-4.5	2.5	-5.9

Source: PubChem
